Test results as given in the supplement of paper PMC4840960.
± gives the standard deviation of the averaged measurements.

Tested on: E18 rat cortical neuron-glia co-culture
Experiment: fiber score / MBP score (myelination specific beyond OL differentiation) (ratio); higher = more myelination-specific MBP alignment
Settings: 5 µM; treatment time: 8 days (DIV5-DIV13)
Method in brief: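 Fiber score divided by MBP score is the read-out; fiber score is continuous MBP fiber length per Olig2+ nucleus, and MBP score is thresholded MBP area × intensity per Olig2+ nucleus. Primary E18 rat cortical co-cultures were dissociated with papain and seeded at 20,000 cells/well on poly-d-lysine/laminin 96-well plates. Library compounds at 1 or 5 µM were given in myelination medium from DIV5 to DIV13, after which cells were fixed in 4 % paraformaldehyde, immunostained for MBP and Olig2 with DAPI, and imaged in four 10X fields per well in duplicate wells.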

Structure (SMILES)	fiber score / MBP score
CO[C@H]1/C=C/O[C@@]2(C)Oc3c(C)c(O)c4c(O)c(c(/C=N/N5CCN(C)CC5)c(O)c4c3C2=O)NC(=O)/C(C)=C\C=C\[C@H](C)[C@H](O)[C@@H](C)[C@@H](O)[C@@H](C)[C@H](OC(C)=O)[C@@H]1C [Rifampicin]	0.704
COc1ccc2cc(CCC(C)=O)ccc2c1 [Nabumetone]	1.17
Nc1ncnc2c1ncn2[C@@H]1O[C@H](CO)[C@@H](O)[C@H]1O [Adenosine]	0.875
Cc1noc(NS(=O)(=O)c2ccc(N)cc2)c1C [Sulfisoxazole]	0.834
CC(=O)OCC(=O)[C@@]1(O)CC[C@H]2[C@@H]3CCC4=CC(=O)CC[C@]4(C)[C@H]3C(=O)C[C@@]21C [Cortisone acetate]	0.732
COc1cc(CNC(=O)CCCC/C=C\C(C)C)ccc1O [Zucapsaicin]	1.51
CN1CCN2c3ncccc3Cc3ccccc3C2C1 (centres undefined) [Mirtazapine]	1.07
COCCOC(=O)C1=C(C)NC(C)=C(C(=O)OC(C)C)C1c1cccc([N+](=O)[O-])c1 (centres undefined) [Nimodipine]	0.338
CN1CCN(c2c(F)cc3c(=O)c(C(=O)O)cn4c3c2SCC4)CC1 [Rufloxacin]	0.68
CC1(C)S[C@@H]2[C@H](NC(=O)[C@H](N)c3ccccc3)C(=O)N2[C@H]1C(=O)O [Ampicillin]	0.192
C=C1/C(=C\C=C2/CCC[C@]3(C)[C@@H]([C@H](C)CCCC(C)(C)O)CC[C@@H]23)C[C@@H](O)C[C@@H]1O [Calcitriol]	0.531
CN(C)CCOC(C)(c1ccccc1)c1ccccn1 (centres undefined) [Doxylamine]	0.969
CNCC[C@H](Oc1cccc2ccccc12)c1cccs1 [Duloxetine]	0.881 ± 0.45
COc1cc(N)c(Cl)cc1C(=O)NC1CCN(CCCOc2ccc(F)cc2)CC1OC (centres undefined) [Cisapride]	0.515
CCN(CC)CCNC(=O)c1cc(Cl)c(N)cc1OC [Metoclopramide]	0.91
CCC(C)(C)C(=O)O[C@H]1C[C@@H](C)C=C2C=C[C@H](C)[C@H](CC[C@@H]3C[C@@H](O)CC(=O)O3)[C@H]21 [Simvastatin]	3.15
C[C@]12CCC(=O)C=C1CC[C@@H]1[C@@H]2[C@@H](O)C[C@@]2(C)[C@H]1CC[C@]2(O)C(=O)CO [Hydrocortisone]	0.656 ± 0.11
CCN(CC)CCNC(=O)c1ccc(N)cc1 [Procainamide]	1.19
Nc1ccn([C@H]2CC[C@@H](CO)O2)c(=O)n1 [Zalcitabine]	0.902
CC(=O)OCC(=O)NCCCOc1cccc(CN2CCCCC2)c1 [Roxatidine acetate]	0.706

Structure (SMILES)	fiber score / MBP score
C[C@H]1C[C@H]2[C@@H]3CCC4=CC(=O)C=C[C@]4(C)[C@@]3(F)[C@@H](O)C[C@]2(C)[C@@]1(O)C(=O)CCl [Clobetasol]	0.686
CN(C)CCCN1c2ccccc2CCc2ccccc21 [Imipramine]	0.517
CCOC(=O)[C@H](CCc1ccccc1)N[C@@H](C)C(=O)N1Cc2ccccc2C[C@H]1C(=O)O [Quinapril]	0.825
O=C(CCCN1CC=C(n2c(=O)[nH]c3ccccc32)CC1)c1ccc(F)cc1 [Droperidol]	0.601
CCOC(=O)c1ccc(OC(=O)CCCCCNC(=N)N)cc1 [Gabexate]	0.799
CN(C)CCc1c[nH]c2ccc(Cn3cncn3)cc12 [Rizatriptan]	0.414
CCC1=C[C@@H]2CN(C1)Cc1c([nH]c3ccccc13)[C@@](C(=O)OC)(c1cc3c(cc1OC)N(C)[C@H]1[C@@](O)(C(=O)OC)[C@H](OC(C)=O)[C@]4(CC)C=CCN5CC[C@]31[C@@H]54)C2 [Vinorelbine]	0.453
CN(C)CCN(Cc1ccccc1)c1ccccn1 [Tripelennamine]	0.588
O=C(c1ccc(OCCN2CCCCC2)cc1)c1c(-c2ccc(O)cc2)sc2cc(O)ccc12 [Raloxifene]	0.788
Nc1nc2c(ncn2COCCO)c(=O)[nH]1 [Acyclovir]	1.1
COc1cc(C)c(Cc2cnc(N)nc2N)cc1OC [Ormetoprim]	0.726
Nc1nc(=O)[nH]cc1F [Flucytosine]	0.855
COc1ccc(CCN(C)CCCC(C#N)(c2ccc(OC)c(OC)c2)C(C)C)cc1OC (centres undefined) [Verapamil]	0.533
CC(C)n1c(/C=C/C(O)CC(O)CC(=O)O)c(-c2ccc(F)cc2)c2ccccc21 (centres undefined) [Fluvastatin]	0.319
Cc1cnc(C(=O)NCCc2ccc(S(=O)(=O)NC(=O)NC3CCCCC3)cc2)cn1 [Glipizide]	0.658
CC(C)OC(=O)C(C)(C)Oc1ccc(C(=O)c2ccc(Cl)cc2)cc1 [Fenofibrate]	0.661
CCn1cc(C(=O)O)c(=O)c2ccc(C)nc21 [Nalidixic Acid]	0.797
CCN(CC)CC(=O)Nc1c(C)cccc1C [Lidocaine]	0.698
CC(C)C(=O)Nc1ccc([N+](=O)[O-])c(C(F)(F)F)c1 [Flutamide]	0.938
